Each compound was assayed against Catechol O-methyltransferase (Homo sapiens) (UniProt P21964) (assay: Confirmatory Screen for Target Class Profiling of Small Molecule Inhibitors of Methyltransferases (AID 1745852)). Conditions: MTase-Glo luminescence, SAH detection, recombinant enzyme; measured here: COMT max response; stronger effect = lower value.
Sequence of Catechol O-methyltransferase (Homo sapiens) (P21964 whole entry, looked up): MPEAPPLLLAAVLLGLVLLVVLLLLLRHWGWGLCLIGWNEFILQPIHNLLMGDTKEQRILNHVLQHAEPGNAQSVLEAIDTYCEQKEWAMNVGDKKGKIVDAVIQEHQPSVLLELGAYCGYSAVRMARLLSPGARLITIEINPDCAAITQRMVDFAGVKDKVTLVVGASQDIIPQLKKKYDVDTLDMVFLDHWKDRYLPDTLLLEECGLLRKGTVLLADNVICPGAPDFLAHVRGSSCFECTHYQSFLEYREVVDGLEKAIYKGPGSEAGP

SMILES | activity [%]
COc1ccc(Cc2nccc3cc(OC)c(OC)cc23)cc1OC | -10.8
Cc1cccc(Nc2nc(-c3ccncc3)cs2)c1 | -88.1
CC1(C)CCC2=C(O1)c1ccccc1C(=O)C2=O | -19.8
O=C(Nc1ccccc1-c1cn2c(CN3CCNCC3)csc2n1)c1cnc2ccccc2n1 | -38.1
